# Test results as given in PubChem BioAssay AID588507 (Broad Institute, 2011).
# The source made the active and inactive calls. The rule behind the calls is not given here.
# Test: compound effect on GFP reporter cells – imaging, dry powder samples, counter-screen for PrP inhibitor project, dose response (AID 588507)
# Conditions: max activity: measured here: maximum activity across titration, at 0.0195 µM; series mostly up to 5 µM
smiles,measurement,value
COc1cc(SC)ccc1C(=O)Nc1nc2ccccc2[nH]1,max activity,451%
same,outcome,inactive
